The whole screen tested about 5,500 compounds, of which about 2,000 (36%) were called active. Roughly 18% stayed inconclusive and do not appear here. Cut-off read from the data, not from the text of the source: active = normalized growth mostly below about 0.91 (no sharp cut-off); inconclusive = no clear call, values can overlap the other calls; inactive = mostly above about 0.92. This is one part of the list.
Test: chemical genetic growth profiling, strain panel (AID 1159580);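 note: tested at 20 µM; growth read once vehicle control cultures reached saturation at 30 °C; 1 = growth at the plate median or of vehicle wells; lower values mean less growth of the strain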
Settings: growth OD

Measured: normalized growth

COc1ccc2c3c1O[C@H]1C[C@@H](O)C=C[C@@]31CCN(C)C2
inactive: S. cerevisiae deletion strains, locus YJR075W, strain HOC1, hits give low values 0.947 | S. cerevisiae deletion strains, locus YKL009W, strain mrt4, hits give low values 1.02 | S. cerevisiae deletion strains, locus YKL068W, hits give low values 1.02 | S. cerevisiae deletion strains, locus YKL085W, strain MDH1 (second series), hits give low values 1 | S. cerevisiae deletion strains, locus YKL085W, strain MDH1, hits give low values 1 | S. cerevisiae deletion strains, locus YKL160W, strain elf1, hits give low values 0.996 | S. cerevisiae deletion strains, locus YKL190W, strain CNB1, hits give low values 1.01 | S. cerevisiae deletion strains, locus YKR001C, strain vps1, hits give low values 1.03 | S. cerevisiae deletion strains, locus YKR026C, strain gcn3, hits give low values 0.974 | S. cerevisiae deletion strains, locus YKR091W, strain srl3, hits give low values 0.99 | S. cerevisiae deletion strains, locus YLL001W, strain dnm1, hits give low values 0.996 | S. cerevisiae deletion strains, locus YLL026W, hits give low values 0.995 | S. cerevisiae deletion strains, locus YLL041C, strain sdh2, hits give low values 0.999 | S. cerevisiae deletion strains, locus YLR027C, strain aat2, hits give low values 0.989 | S. cerevisiae deletion strains, locus YLR039C, strain RIC1, hits give low values 1.06 | S. cerevisiae deletion strains, locus YLR058C, strain SHM2, hits give low values 1.01 | S. cerevisiae deletion strains, locus YLR102C, strain apc9, hits give low values 1.02 | S. cerevisiae deletion strains, locus YLR113W, strain HOG1, hits give low values 1.01 | S. cerevisiae deletion strains, locus YLR221C, strain rsa3, hits give low values 1.02 | S. cerevisiae deletion strains, locus YLR258W, strain gsy2, hits give low values 1 | S. cerevisiae deletion strains, locus YLR262C, strain YPT6 (second series), hits give low values 0.984 | S. cerevisiae deletion strains, locus YLR262C, strain YPT6, hits give low values 1.02 | S. cerevisiae deletion strains, locus YLR268W, strain sec22, hits give low values 0.993 | S. cerevisiae deletion strains, locus YLR320W, strain mms22, hits give low values 1.01 | S. cerevisiae deletion strains, locus YLR330W, strain CHS5, hits give low values 1.01 | S. cerevisiae deletion strains, locus YLR342W, strain FKS1 (second series), hits give low values 1.08 | S. cerevisiae deletion strains, locus YLR342W, strain FKS1, hits give low values 1.01 | S. cerevisiae deletion strains, locus YLR357W, strain rsc2, hits give low values 0.962 | S. cerevisiae deletion strains, locus YLR370C, strain arc18, hits give low values 1 | S. cerevisiae deletion strains, locus YLR371W, strain rom2, hits give low values 1.02 | S. cerevisiae deletion strains, locus YLR384C, strain iki3, hits give low values 1.01 | S. cerevisiae deletion strains, locus YLR418C, strain cdc73, hits give low values 0.991 | S. cerevisiae deletion strains, locus YML016C, strain PPZ1, hits give low values 1 | S. cerevisiae deletion strains, locus YML032C, strain rad52, hits give low values 1.04 | S. cerevisiae deletion strains, locus YML120C, strain ndi1, hits give low values 0.979 | S. cerevisiae deletion strains, locus YML124C, strain tub3, hits give low values 1.01 | S. cerevisiae deletion strains, locus YMR058W, strain fet3, hits give low values 0.989 | S. cerevisiae deletion strains, locus YMR078C, strain ctf18, hits give low values 1.03 | S. cerevisiae deletion strains, locus YMR125W, strain sto1, hits give low values 0.965 | S. cerevisiae deletion strains, locus YMR129W, hits give low values 1.01 | S. cerevisiae deletion strains, locus YMR205C, strain PFK2, hits give low values 0.992 | S. cerevisiae deletion strains, locus YMR223W, strain ubp8, hits give low values 1.04 | S. cerevisiae deletion strains, locus YMR231W, strain pep5, hits give low values 1 | S. cerevisiae deletion strains, locus YMR263W, strain SAP30, hits give low values 0.991 | S. cerevisiae deletion strains, locus YMR307W, strain GAS1, hits give low values 1.06 | S. cerevisiae deletion strains, locus YNL067W, strain RPL9B, hits give low values 0.989 | S. cerevisiae deletion strains, locus YNL071W, strain lat1, hits give low values 1.01 | S. cerevisiae deletion strains, locus YNL128W, strain TEP1, hits give low values 0.974 | S. cerevisiae deletion strains, locus YNL153C, strain GIM3, hits give low values 0.982 | S. cerevisiae deletion strains, locus YNL183C, strain NPR1, hits give low values 0.948 | S. cerevisiae deletion strains, locus YNL209W, strain ssb2, hits give low values 1 | S. cerevisiae deletion strains, locus YNL233W, strain BNI4, hits give low values 0.995 | S. cerevisiae deletion strains, locus YNL248C, strain rpa49, hits give low values 0.996 | S. cerevisiae deletion strains, locus YNL250W, strain rad50, hits give low values 1.01 | S. cerevisiae deletion strains, locus YNL271C, strain bni1, hits give low values 1.02 | S. cerevisiae deletion strains, locus YNL298W, strain CLA4, hits give low values 1.03 | S. cerevisiae deletion strains, locus YNL307C, strain MCK1, hits give low values 1.05 | S. cerevisiae deletion strains, locus YNL322C, strain KRE1 (second series), hits give low values 1 | S. cerevisiae deletion strains, locus YNL322C, strain KRE1, hits give low values 1.01 | S. cerevisiae deletion strains, locus YNR049C, strain mso1, hits give low values 1.01 | S. cerevisiae deletion strains, locus YNR052C, strain pop2, hits give low values 1.02 | S. cerevisiae deletion strains, locus YOL006C, strain TOP1, hits give low values 1.03 | S. cerevisiae deletion strains, locus YOL012C, strain htz1 0.856 | S. cerevisiae deletion strains, locus YOL147C, strain pex11, hits give low values 1.01 | S. cerevisiae deletion strains, locus YOR001W, strain rrp6, hits give low values 0.996 | S. cerevisiae deletion strains, locus YOR061W, strain CKA2, hits give low values 1.01 | S. cerevisiae deletion strains, locus YOR069W, strain VPS5, hits give low values 1.01 | S. cerevisiae deletion strains, locus YOR070C, strain gyp1, hits give low values 1.01 | S. cerevisiae deletion strains, locus YOR080W, strain dia2, hits give low values 0.994 | S. cerevisiae deletion strains, locus YOR083W, strain WHI5, hits give low values 0.988 | S. cerevisiae deletion strains, locus YOR106W, strain vam3, hits give low values 1 | S. cerevisiae deletion strains, locus YOR136W, strain idh2, hits give low values 1.02 | S. cerevisiae deletion strains, locus YOR144C, strain elg1, hits give low values 1.01 | S. cerevisiae deletion strains, locus YOR184W, strain ser1, hits give low values 1.06 | S. cerevisiae deletion strains, locus YOR231W, strain MKK1, hits give low values 0.987 | S. cerevisiae deletion strains, locus YOR265W, strain rbl2, hits give low values 1 | S. cerevisiae deletion strains, locus YOR270C, strain vph1, hits give low values 0.965 | S. cerevisiae deletion strains, locus YOR290C, strain snf2, hits give low values 1.01 | S. cerevisiae deletion strains, locus YOR316C, strain cot1, hits give low values 1.02 | S. cerevisiae deletion strains, locus YPL051W, strain arl3, hits give low values 0.988 | S. cerevisiae deletion strains, locus YPL055C, strain LGE1, hits give low values 0.935 | S. cerevisiae deletion strains, locus YPL078C, strain atp4, hits give low values 1 | S. cerevisiae deletion strains, locus YPL106C, strain sse1, hits give low values 1.01 | S. cerevisiae deletion strains, locus YPL240C, strain hsp82, hits give low values 1.03 | S. cerevisiae deletion strains, locus YPL241C, strain CIN2, hits give low values 1.01 | S. cerevisiae deletion strains, locus YPL256C, strain CLN2, hits give low values 1.01 | S. cerevisiae deletion strains, locus YPR119W, strain clb2, hits give low values 1 | S. cerevisiae deletion strains, locus YPR141C, strain kar3, hits give low values 1.01 | S. cerevisiae deletion strains, locus YPR163C, strain tif3, hits give low values 1.01 | S. cerevisiae deletion strains, locus YPR167C, strain met16, hits give low values 1.01 | S. cerevisiae deletion strains, strain wtn01, hits give low values 1 | S. cerevisiae strains, strain wild type, hits give low values 1.02

Source: PubChem BioAssay AID1159580 (chemical genetic matrix, 2015)
